Source: PubChem BioAssay AID1376 (SRMLSC, 2008)
The campaign covered roughly 220,000 compounds. About 530 (0.24%) were called active. No stated cut-off is given here; in the data, active means inhibition above about 13%; inconclusive means no clear call, values can overlap the other calls; inactive means below that. For the sample, actives were picked, then their nearest neighbours and some compounds at random. Results with a measured potency or affinity are listed apart.

These compounds were tested against Bifunctional protein GlmU (Mycobacterium tuberculosis (strain ATCC 25618 / H37Rv)) (UniProt P9WMN3) (assay: inhibition of mycobacterial GlmU enzyme – biochemical, glucosamine-1-phosphate acetyltransferase (AID 1376;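 further: 0% = complete reaction with vehicle and 100% = reaction without substrate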)). Details: M. tuberculosis GlmU acetyltransferase enzyme assay; hits give high values;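 tested at 30 µM in the primary screen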.
Sequence of Bifunctional protein GlmU (Mycobacterium tuberculosis (strain ATCC 25618 / H37Rv)) (P9WMN3 whole entry, looked up): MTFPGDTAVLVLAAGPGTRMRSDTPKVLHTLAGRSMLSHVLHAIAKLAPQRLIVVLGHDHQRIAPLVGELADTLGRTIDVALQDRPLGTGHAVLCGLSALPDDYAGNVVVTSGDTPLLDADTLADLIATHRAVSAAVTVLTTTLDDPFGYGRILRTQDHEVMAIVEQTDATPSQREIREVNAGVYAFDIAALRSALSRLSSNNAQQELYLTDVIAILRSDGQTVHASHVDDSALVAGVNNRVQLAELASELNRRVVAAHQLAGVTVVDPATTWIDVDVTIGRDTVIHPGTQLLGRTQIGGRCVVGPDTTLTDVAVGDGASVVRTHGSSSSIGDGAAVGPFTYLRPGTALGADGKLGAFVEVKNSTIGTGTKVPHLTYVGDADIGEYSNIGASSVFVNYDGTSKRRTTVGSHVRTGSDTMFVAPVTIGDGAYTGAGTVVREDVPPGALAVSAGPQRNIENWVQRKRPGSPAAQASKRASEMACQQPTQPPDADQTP
CC1CCc2sc(C(=O)OCC(=O)NCc3ccccc3)cc2C1 (stereo unspecified) was tested, and the inhibition was -4.45% (inactive).
For CCCCC(CC)C1OCC(CN2CCCCC2)O1 (stereo unspecified), the inhibition was 7.5% (inactive).
CCc1ccc(N(CC(=O)NCc2ccc(F)cc2)C(=O)c2csnn2)cc1 was tested, and the inhibition was 1.98% (inactive).
In the case of Cc1nn(Cc2ccc(Cl)cc2)c(=O)n1N(C)c1ncc(C(F)(F)F)cc1Cl, the inhibition is reported as -1.59% (inactive).
With CN(C)C(=O)CSc1ncnc2scc(-c3ccccc3)c12 the inhibition was 2.78% (inactive).
In the case of COc1cc(C(c2c(O)c3ccccc3oc2=O)c2c(C)n(C)n(-c3ccccc3)c2=O)ccc1O (stereo unspecified), the inhibition is reported as 22.1% (inactive).
For Cc1noc(NS(=O)(=O)c2ccc(N/C=C\C(=O)c3ccncc3)cc2)c1C, the inhibition was 3.38% (inactive).
For CC1=NN(c2ccccc2)C(=O)/C1=C/c1c(O)n(-c2ccc(F)cc2)[nH]c1=O, the inhibition was 7.97% (inactive).
With O=C(NCCc1c[nH]c2ccccc12)C(F)(F)F the inhibition was -4.42% (inactive).
In the case of Cn1c(=O)c(C(=O)Nc2ncccc2O)c(O)c2ccccc21, the inhibition is reported as 2.25% (inactive).
With O=C(NCc1ccco1)c1ccc2c(c1)C(=O)c1ccccc1-2 the inhibition was -0.25% (inactive).
In the case of C=CCOc1ccc(C2C(C(=O)c3cccs3)=C(O)C(=O)N2c2nnc(C)s2)cc1 (stereo unspecified), the inhibition is reported as 15% (active).
For Cc1ccc(N(CC(=O)NCCSCc2ccco2)S(=O)(=O)c2ccc(C)cc2)cc1, the inhibition was -1.27% (inactive).
O=C(NCCC1CC1(Cl)Cl)Nc1ccccc1 (stereo unspecified) was tested, and the inhibition was 2.82% (inactive).
In the case of CCc1ccccc1NC(=O)c1ccc(CN2CCC(Cc3ccccc3)CC2)cc1, the inhibition is reported as 3.49% (inactive).
With CCOC(=O)CC(=O)CSc1nc(-c2cccnc2)ccc1C#N the inhibition was 2.76% (inactive).
With C=C(Cl)COc1ccc2c(C)cc(=O)oc2c1 the inhibition was -5.17% (inactive).
Cc1[nH]oc(=O)c1N=Nc1ccccc1 was tested, and the inhibition was 8.43% (inactive).
CC(=O)Nc1ccc(NC(=O)COC(=O)[C@@H](NC(=O)c2ccc(F)cc2)C(C)C)cc1 was tested, and the inhibition was -1.53% (inactive).
In the case of Cc1sc2nc(C3CC3)nc(SCC(=O)N3CC(=O)Nc4ccccc43)c2c1C, the inhibition is reported as 2.43% (inactive).
In the case of O=C1CCC/C(=N\NC(=O)c2ccc(CSc3cccc4cccnc34)cc2)C1, the inhibition is reported as 4.6% (inactive).
With COc1ccc(NC(=O)CN2C(=O)c3cccc4cccc2c34)c(OC)c1 the inhibition was 0.85% (inactive).
With O=C(CSc1nc2ccccc2n1CCc1ccccc1)N1CCOCC1 the inhibition was -3.44% (inactive).
For CCS(=O)(=O)N1Cc2ccccc2CC1C(=O)Nc1nc(C)cs1 (stereo unspecified), the inhibition was -3.38% (inactive).
For O=C(/C=C/c1ccco1)Nc1cc(Cl)ccc1C(=O)O, the inhibition was 13% (active).
For CCN(CC)S(=O)(=O)c1cc(NC(=O)Cc2n[nH]c(=O)c3ccccc23)ccc1C, the inhibition was 7.13% (inactive).
Cc1ccc(C(=O)/C=C\Nc2ccc(C)c(C)c2)cc1 was tested, and the inhibition was -4.99% (inactive).
With O=C(CN1CCC(NC(=O)Cc2ccccc2)CC1)Nc1cccc2ccccc12 the inhibition was 4.11% (inactive).
For COc1cc(C(Nc2ccc(S(=O)(=O)NCC3CCCO3)cc2)C(=O)NC(C)(C)C)cc(OC)c1OC (stereo unspecified), the inhibition was 13.6% (active).
CCCNC(=O)c1nnsc1Sc1ccc(Cl)cc1 was tested, and the inhibition was 1.02% (inactive).
CCc1cccc(CC)c1NC(=O)COC(=O)c1ccccc1-c1nc2ccccc2s1 was tested, and the inhibition was -1.43% (inactive).
For CCN(CC(=O)NCc1ccc(Cl)cc1)S(=O)(=O)c1ccc(NC(C)=O)cc1, the inhibition was -2.53% (inactive).
C=CCOc1ccc(C2C(C(=O)c3ccco3)=C(O)C(=O)N2c2nnc(C)s2)cc1 (stereo unspecified) was tested, and the inhibition was -3.01% (inactive).
With CCOC(=O)CSc1nc2ccccc2c(=O)n1CC1CCCC1 the inhibition was -1.38% (inactive).
For O=c1c2c([nH]c3ccccc13)CCCCCC2, the inhibition was 13.9% (active).
For CCCOC(=O)C1C2C=CC(C3CC23)C1C(=O)OCC(=O)c1ccccc1 (stereo unspecified), the inhibition was 2.44% (inactive).
For Cc1ccc(NC(=O)CN2C(=O)S/C(=C\c3ccc(-c4cccc(C(=O)O)c4C)o3)C2=O)cc1, the inhibition was 3.05% (inactive).
With CC(=C\c1ccccc1)/C=C1/SC(=S)N(C(C(=O)O)C(C)C)C1=O (stereo unspecified) the inhibition was 5.39% (inactive).
For Cc1ccc(NC(=O)CN2C(=O)N/C(=C/c3ccc(N4CCOCC4)cc3)C2=O)cc1, the inhibition was -5.18% (inactive).
O=C(CCC(=O)OC(C(=O)c1ccccc1)c1ccccc1)Nc1ccccc1 (stereo unspecified) was tested, and the inhibition was -0.93% (inactive).
With COc1cccc(C2C=C(c3ccc(Br)s3)Nc3ncnn32)c1OC (stereo unspecified) the inhibition was 0.77% (inactive).
For COCCn1c(SCC(=O)c2[nH]c(C)c(C(C)=O)c2C)nc2ccccc21, the inhibition was 3.37% (inactive).
With CCC(=O)N1CCC2(CC1)Oc1ccc(Cl)cc1C(=O)C21CC(c2ccccc2)=NO1 (stereo unspecified) the inhibition was 3.83% (inactive).
In the case of CC(=O)Nc1cccc(NC(=O)CSc2ccc(C(F)(F)F)cc2[N+](=O)[O-])c1, the inhibition is reported as 1.81% (inactive).
With Cc1ccccc1CN1C(=O)c2ccccc2Sc2ccc(C(=O)O)cc21 the inhibition was -2.8% (inactive).
For O=C(NN1C(=O)/C(=C/C=C/c2ccco2)SC1=S)c1ccncc1, the inhibition was 10.6% (inactive).
With CCn1c2ccccc2c2cc(/C=N/n3cn[nH]c3=S)ccc21 the inhibition was 13% (active).
For O=C(CSc1nnc(Cc2cccs2)n1-c1ccc(Cl)cc1)NCc1ccc2c(c1)OCO2, the inhibition was 12.9% (active).
CN(C)/C=C(\C#N)C(=O)Nc1ccc(O)cc1F was tested, and the inhibition was -2.68% (inactive).
CCOc1ncccc1C(=O)N1CCN(C(c2ccccc2)c2ccccc2)CC1 was tested, and the inhibition was 7.04% (inactive).
For CCC(=O)OCCNc1cc(Sc2nc3ccccc3[nH]2)c2nonc2c1[N+](=O)[O-], the inhibition was 10.6% (inactive).
In the case of COc1ccccc1OCC(O)Cn1c(Br)nc2c1c(=O)[nH]c(=O)n2C (stereo unspecified), the inhibition is reported as 13.5% (active).
CCCCN(CC)Cc1ccc(CNC(=S)Nc2cccc(F)c2)o1 was tested, and the inhibition was -3.9% (inactive).
With O=C1CC(=O)c2c1cccc2[N+](=O)[O-] the inhibition was 17% (active).
For COC(=O)c1ccccc1NC(=O)N1CCN(c2ccccc2)CC1, the inhibition was -3.35% (inactive).
With COc1ccc(C(=O)N2CCCC(c3nc(-c4cccs4)no3)C2)cc1 (stereo unspecified) the inhibition was -2.88% (inactive).
In the case of COc1ccc(CS(=O)/C(Cl)=C(/Cl)C(=O)Nc2ccc(OC)nc2)cc1 (stereo unspecified), the inhibition is reported as 14.6% (active).
For Cc1[nH]c(=O)[nH]c(=O)c1/C=N/NC(=O)[C@H](C)NC(=O)OC(C)(C)C, the inhibition was 12.9% (active).
COc1ccc(N=C2NC(=O)/C(=C\C=C\c3ccco3)S2)cc1 was tested, and the inhibition was 8.93% (inactive).
COc1ccc(N2CCN(C(CNC(=O)C(=O)NCCCn3ccnc3)c3cccnc3)CC2)cc1 (stereo unspecified) was tested, and the inhibition was 4.95% (inactive).
With Cc1ccc(-n2ncc(C(=O)NCc3ccc4c(c3)OCO4)c2NC(=O)c2ccco2)cc1C the inhibition was 6.03% (inactive).
For Cc1cc(C)c(C(=O)COC(=O)c2cc([N+](=O)[O-])ccc2NCCO)cc1C, the inhibition was 0.91% (inactive).
Cc1ccc(C2C3=C(Nc4[nH]n(-c5ccccc5)c(=O)c42)c2ccccc2C3=O)cc1 (stereo unspecified) was tested, and the inhibition was 8.68% (inactive).
In the case of C#CCn1c(-c2ccccc2)ccc(C#N)c1=O, the inhibition is reported as 1.35% (inactive).
With Cc1cc2c3ccccc3ncn2n1 the inhibition was 4.82% (inactive).
With O=c1cc2oc3cc(O)c(O)cc3c(-c3ccccc3O)c-2cc1O the inhibition was 15.4% (active).
With CN(c1ccccc1)S(=O)(=O)c1ccc(NC(=S)Nc2ccccc2)cc1 the inhibition was 18.1% (active).
With Cc1nc(Nc2ccccc2)sc1C(=O)Nc1ccccc1 the inhibition was 2.24% (inactive).
With CCOC(=O)C1=C(C)N(C)C(=O)NC1c1c(C)nn(-c2ccc(C)cc2)c1Cl (stereo unspecified) the inhibition was 3.87% (inactive).
With CCOc1ccccc1NC(=S)N(CCOC)C1CCN(C(C)=O)CC1 the inhibition was 1.9% (inactive).
O=c1/c(=C\c2ccc(O)cc2)sc2nc(-c3ccccc3)c(-c3ccccc3)n12 was tested, and the inhibition was -5.24% (inactive).
For CCC(=O)NCc1c(Cl)cccc1-n1cccc1, the inhibition was -2.25% (inactive).
Cc1ccc(-n2nc3c(c2NC(=O)CCC2CCCCC2)CS(=O)C3)cc1 (stereo unspecified) was tested, and the inhibition was 4.09% (inactive).
With COc1cc(/C=C(\C#N)c2nc3ccccc3[nH]2)cc(OC)c1O the inhibition was 4.95% (inactive).
CCc1nnc(NC(=O)c2cccc(S(=O)(=O)N3CC(c4ccccc4)CC3=O)c2)s1 (stereo unspecified) was tested, and the inhibition was 5.84% (inactive).
With FC(F)(F)c1ccccc1NC(=S)N/N=C1\CC2CC=CC12 (stereo unspecified) the inhibition was -4.32% (inactive).
COc1cc(Nc2ncnc(N)n2)cc(OC)c1OC was tested, and the inhibition was 3.26% (inactive).
O=C(COC(=O)c1ccc(Cl)c([N+](=O)[O-])c1)Nc1ccccc1OC(F)F was tested, and the inhibition was 0.84% (inactive).
For Nc1ncnc2c1ncn2[C@@H]1O[C@H](CO)[C@@H](O)[C@H]1O, the inhibition was -4.56% (inactive).
With O=c1cc(-c2ccc(O)cc2)oc2ccc(O)cc12 the inhibition was -0.88% (inactive).
With CC(CO)Nc1nc(SCc2ccccc2)nc2sc3c(c12)CCC3 (stereo unspecified) the inhibition was -17.2% (inactive).
O=C(NCc1ccc(C(=O)N2CCC3(CC2)OCCO3)cc1)c1cccc(Br)c1 was tested, and the inhibition was 1.96% (inactive).
For COC(=O)CCN(C(=O)c1cc([N+](=O)[O-])cc([N+](=O)[O-])c1)c1ccccn1, the inhibition was 9.11% (inactive).
Cc1ccc(OCC(=O)N/N=C\c2ccc(C)o2)c(C)c1 was tested, and the inhibition was 1.64% (inactive).
For COc1cccc(C(=O)Cn2c(=N)n(C)c3ccccc32)c1, the inhibition was 13% (active).
COc1ccc(C(=O)NC(=S)Nc2ccc(N3CCCC3)cc2)cc1 was tested, and the inhibition was -3.46% (inactive).
O=C(O)c1ccc(N=Nc2c(O)[nH]c3ccccc23)cc1 was tested, and the inhibition was -3.4% (inactive).
For O=[N+]([O-])c1ccc(O)c(/C=N/Nc2nc3ccccc3[nH]2)c1, the inhibition was 2.26% (inactive).
For O=C(O)c1cc(N=Nc2c(O)ccc3ccccc23)cc(C(=O)O)c1, the inhibition was 25.6% (active).
Cc1ccc(/C=C2/NC(=O)N(c3ccccc3)C2=O)o1 was tested, and the inhibition was -0.29% (inactive).
Cc1cc(C(C)(C)C)oc1C(=O)N(CC(=O)NC1CCCC1)Cc1ccccc1 was tested, and the inhibition was -0.33% (inactive).
With O=C1NN(c2ccc(Cl)cc2)C(=O)/C1=C\c1ccc(-c2cccc(C(=O)O)c2)o1 the inhibition was 30.9% (active).
In the case of COc1ccc(C(=O)NC2(C(F)(F)F)C(=O)Nc3c2c(=O)[nH]c(=O)n3CCc2ccc(OC)c(OC)c2)cc1 (stereo unspecified), the inhibition is reported as -0.41% (inactive).
In the case of Cc1sc2nc(SCc3nnc(-c4cccs4)o3)n(C3CCCC3)c(=O)c2c1C, the inhibition is reported as -5.93% (inactive).
In the case of C/C(=C\c1ccccc1)CN1CCN(c2ccccc2)CC1, the inhibition is reported as 2.64% (inactive).
O=C(c1ccc2c(c1)OCCO2)N1CCN(Cc2ccccc2)CC1 was tested, and the inhibition was 0.55% (inactive).
